Pf growth 96h: Primary qHTS for delayed death inhibitors of the malarial parasite plastid, 96 hour incubation. Potency, µM (titrated, usually from 28.7 µM), inactives show at the highest dose activity change, negative = inhibition, usual class: inhibitors. P. falciparum luciferase reporter growth, 96 h. actives 6.9% (n = 320,000). AID 504834, 2011; also: % is scaled to controls: 0 for no effect and ±100 for the full control effect
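Two-generation exposure (96 h) targets delayed-death phenotype. Reporter parasites carrying integrated firefly luciferase, in red cells at 2% hematocrit and 0.05% parasitemia final, kept at 37 C, 5% CO2; luminescence loss indicates inhibition.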
HCV inh: qHTS Assay for Inhibitors of Hepatitis C Virus (HCV) | Huh7.5.1 HCVcc-Cre infection, luciferase reporter, 44 h | Potency, µM (doses to about 41.8 µM), without a hit: at the highest dose activity change, negative = inhibition, hits mostly inhibitors | actives 3.4% (n = 340,000) | AID 651820, 2012; also: % is scaled to controls: 0 for no effect and ±100 for the full control effect
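Cells seeded at 1,000/well and cultured 4 h, then compounds added followed by HCVcc-Cre virus (~0.5 moi). After 44 h further culture, luciferase substrate was added, plates held 15 min at room temperature, and luminescence read for 15 sec.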
Vaccinia Venus: qHTS for Stage-Specific Inhibitors of Vaccinia Orthopoxvirus: Venus Reporter Primary qHTS. Vaccinia virus Venus reporter expression, fluorescence. Potency, µM (series often up to 36.5 µM), without a hit: top-dose activity change, negative = inhibition, actives largely listed as inhibitors. actives 0.46% (n = 330,000). AID 720580, 2013; calls by dose curve; tested in A549 cells; also: % is scaled to controls: 0 for no effect and ±100 for the full control effect; nearly all actives have a fitted effect of over 30% in size
NS1 inh: qHTS Assay for Inhibitors of Influenza NS1 Protein Function; Potency, µM (series often up to 46.1 µM), inactives show at the top dose activity, positive = more growth; actives 0.4% (n = 270,000); AID 2326, 2010; calls by dose curve; also: actives are rising curves; nearly all actives have a fitted effect of over 50% in size
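A cell-based growth assay was used: compounds that relieve NS1-induced slow growth of budding yeast raise OD600. Assay medium was yeast nitrogen base with ammonium sulphate and -URA supplement, pH 6.0, with 2% galactose.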
Vaccinia mCherry: qHTS for Stage-Specific Inhibitors of Vaccinia Orthopoxvirus: mCherry Reporter Primary qHTS | Vaccinia virus mCherry reporter infection, fluorescence | Potency, µM (series often up to 36.5 µM), inactives show at the highest dose activity change, negative = inhibition, usual class: inhibitors | actives 0.63% (n = 310,000); calls by dose curve; tested in A549 cells; also: % is scaled to controls: 0 for no effect and ±100 for the full control effect; nearly all actives have a fitted effect of over 35% in size
Pf growth 48h: Primary qHTS for delayed death inhibitors of the malarial parasite plastid, 48 hour incubation; P. falciparum luciferase growth in erythrocytes, 48 h; Potency, µM (series often up to 28.7 µM), inactives show top-dose activity change, negative = inhibition, actives largely listed as inhibitors; actives 5.9% (n = 310,000); also: % is scaled to controls: 0 for no effect and ±100 for the full control effect
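Luciferase-expressing parasites in RBCs, 2% Hct / 0.1% parasitemia final; RPMI 1640 + 0.5% Albumax; 37 C, 5% CO2, one generation; luminescence read-out, lower signal = inhibition.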
Active calls of the source: *; i = inactive; ? = inconclusive; . = no result given; [ ] = another dose, or the depositor's remark. Hits are enriched below; roughly 11% of the tested compounds scored in any of these assays. Unless noted, calls follow the shape of the dose curve; as a rule, active = well fitted inhibition curve with a large enough effect; inconclusive = small, poorly fitted or top-dose-only effect, or another doubt; inactive = no such curve, though single readings can be large or run the other way. Potency is read from the fitted curve at half-maximal effect.

SMILES	Pf growth 96h	HCV inh	Vaccinia Venus	NS1 inh	Vaccinia mCherry	Pf growth 48h
Cc1oc(-c2ccc(Cl)cc2)nc1CS(=O)CC(=O)NCc1ccccc1 (configuration not stated)	45.4%	-5.3%	-11.2%	27.0%	i	4.8%
Cc1occc1C(=O)Nc1cccc(C(F)(F)F)c1	18.8%	-26.8%	.	-6.9%	.	5.9%
CCOC(=O)[C@H]1[C@H]2COc3cc(OC)ccc3[C@@H]2N2C(=O)CN(Cc3ccc(OC)cc3)C(=O)[C@@]12C	?	?	-22.2%	.	-26.6%	11.7µM*
CC(NC(=S)NC1CCCCC1)C(c1cccs1)N1CCOCC1 (configuration not stated)	8.28µM*	-1.3%	-16.2%	-9.0%	-8.7%	?
CC(C)CCCCCCCCCCCCC(=O)NCC(=O)NC1C(C)OC(Nc2ncnc3nc[nH]c23)C(O)C1O (configuration not stated)	.	1µM*	2µM*	.	?	.
O=C(c1cc(-c2ccccc2)n[nH]1)N1CCN(S(=O)(=O)c2ccccc2)CC1	?	0.0%	.	6.8%	.	3.7µM*
C/C(=N\Nc1nc(C)cc(-c2ccccc2)n1)c1cccc(N)c1	?	6.31µM*	.	-16.9%	.	?
CC(C)C1Cc2nc(Cl)c(C#N)cc2CO1 (configuration not stated)	87.9%	-0.8%	-3.6%	6.0%	-11.9%	41.4%
O=C(COC(=O)c1ccc([N+](=O)[O-])o1)Nc1ccc(Br)cc1F	.	11.1%	.	.	.	.
C[C@H](CO)NC(=O)[C@H](C)[C@H]1C[C@]1(C)[C@H](NC(=O)OCc1ccccc1)c1ccccc1	0.6%	-11.2%	-3.3%	-9.5%	i	2.7%
Oc1ccc(Cl)cc1CNC1CCCCC1	.	-17.5%	-6.7%	.	-17.1%	.
Oc1ccc(Br)cc1CNc1cnc2ccccc2c1	11.7µM*	?	.	-5.8%	.	?
COCCNc1sc(S(=O)(=O)c2ccc(C)cc2)nc1S(=O)(=O)c1ccc(C)cc1	.	.	-2.3%	.	-4.1%	.
C#CCn1cnc2c(cnn2-c2ccc(F)cc2)c1=O	.	.	-8.7%	.	-9.3%	.
COC(=O)C1=C(c2ccc(F)cc2F)C[C@@H]2CC[C@H]1N2C(=O)NCCOc1ccccc1	4.15µM*	21.1%	-19.7%	.	?	?
Cc1nn(C(=O)c2ccco2)c(C)c1Br	.	4.7%	-10.0%	2.8%	.	.
COc1ccc(CN2CCC(Oc3ccc(C(=O)NCc4ccccn4)cc3)CC2)c(F)c1	?	-1.6%	.	-10.7%	.	-16.2%
CC(C)OCCCNC(=O)NC12CC3CC(CC(C3)C1)C2	4.2%	9.5%	-28.7%	-7.0%	-16.0%	-1.0%
Cc1noc(-c2ccc(C(F)(F)F)cc2)c1NC(=O)Nc1ccc(Cl)cc1	2.62µM*	?	.	-34.0%	.	2.62µM*
O=C(c1ccc2c(c1)C(=O)N(Cc1ccco1)C2O)N1CCOCC1 (configuration not stated)	?	-4.3%	-8.0%	3.5%	-0.2%	.
COc1ccc(NC(=O)CN2C(=O)c3ccccc3Sc3ccc(C(=O)N4CCOCC4)cc32)c(OC)c1	-13.8%	-9.3%	-11.2%	.	-6.5%	10.4µM*
C=CCN=c1scc(-c2ccc(F)cc2)n1/N=C/c1ccccn1	?	?	-6.2%	-16.6%	-21.2%	?
O=C(Nc1ccc2oc(-c3ccccc3)nc2c1)c1ccncc1	?	10µM*	-6.5%	-28.3%	.	4.2%
Cc1cccc(N2CCN(C(=O)C(C)n3nc(C)n4c(cc5occc54)c3=O)CC2)c1C (configuration not stated)	-20.8%	10µM*	-20.9%	?	-25.1%	.
CCN(Cc1nc2cc(Cl)ccc2c(=O)[nH]1)C(=O)C1CC(=O)N(c2cccc3ccccc23)C1 (configuration not stated)	?	8.2%	.	.	.	10.4µM*
SMILES	Pf growth 96h	HCV inh	Vaccinia Venus	NS1 inh	Vaccinia mCherry	Pf growth 48h
COc1ccc(N2CCN(C3CCCN(C(=O)CSC)C3)CC2)cc1 (configuration not stated)	0.0%	10.5%	.	-1.5%	.	-0.2%
COc1ccc(NC(=O)CCl)cn1	10.4µM*	.	.	-8.4%	.	8.28µM*
CSc1ccc(CN(C)C(=O)C2CCN(C(=O)Nc3ccccc3)CC2)cc1	7.3%	10µM*	.	.	.	?
COC(=O)C1=CN(c2cccc(Cl)c2)C=C(C(=O)OC)C1c1cccc(OC)c1	53.9%	?	-6.7%	7.5%	-17.6%	11.7µM*
COC(=O)C1=CN(c2ccc(F)cc2)C=C(C(=O)OC)C1c1cccc(Br)c1	-13.8%	?	-7.4%	21.8%	i	11.7µM*
Cc1cc(-n2c(C)cc(C(=O)CSc3nnc4sc5ccccc5n34)c2C)no1	32.9%	-13.0%	-10.6%	-8.3%	i	-10.4%
Cc1ccc(S(=O)(=O)N(C)C)cc1NC(=S)NNC(=O)C(N)=O	41.9%	0.6%	0.8%	.	11.8%	1.4%
CN1CCc2nc(SCC(=O)OC(C)(C)C)c(C#N)cc2C1	-33.1%	3.98µM*	-18.0%	4.6%	?	54.0%
CCOC(=O)c1ccc(NC(=O)CCCc2nc(-c3cc(OC)c(OC)c(OC)c3)no2)cc1	.	.	-5.9%	.	5.9%	.
COc1cc(-c2nnc(SCC3(c4ccccc4)OCCO3)o2)cc(OC)c1OC	5.22µM*	?	-17.6%	-12.4%	4.6%[1.46 µM]	13.1µM*
COc1ccc(C2=NOC(C(=O)NCc3ccccc3)C2)cc1 (configuration not stated)	7.38µM*	15.2%	.	7.9%	.	?
O=C(NNc1nc(-c2ccccc2)cs1)c1cccs1	?	?	-16.4%	24.7%	-29.7%	?
Cc1cc(Cl)c(OCCCN(C)C)c(Br)c1	72.9%	-22.7%	-13.6%	3.8%	i	-0.5%
COc1ccccc1NC(=O)Cn1c(=O)n(Cc2ccccc2)c(=O)c2ccccc21	.	.	1.2%	.	-12.2%	.
COc1ccc(-c2cnc3n2CCCCC3)cc1	-26.3%	?	-17.4%	-1.0%	-20.6%	10.5%
COc1ccc(N2CCN(CCNC(=O)C3CCN(S(=O)(=O)c4cccs4)CC3)CC2)cc1	-1.4%	?	-21.2%	-4.6%	-14.2%	-0.1%
COc1ccc(-c2cn3cccnc3n2)cc1NC(=O)C(C)Oc1ccccc1 (configuration not stated)	8.4%	22.4µM*	-16.1%	-3.6%	?	13.1µM*
O=C(C[n+]1cc(-c2ccccc2)n2c1CCC2)c1cccs1	?	-28.2%	-9.5%	.	i	?

Screening data from PubChem.
